PAFAH1B3 FP inh = inhibitors of human PAFAH1B3; Q15102; recombinant PAFAH1B3, FP-rhodamine probe, fluorescence polarization; inhibition, % at 3.39 µM; actives 0.28% (n = 340,000);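 active means inhibition above the screen-wide average of all tested compounds plus 3 SD, cut at about 25% in these data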;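 further: 0% = enzyme with DMSO only and 100% = wells lacking PAFAH1B3 protein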
Target sequence (Q15102 whole entry, looked up): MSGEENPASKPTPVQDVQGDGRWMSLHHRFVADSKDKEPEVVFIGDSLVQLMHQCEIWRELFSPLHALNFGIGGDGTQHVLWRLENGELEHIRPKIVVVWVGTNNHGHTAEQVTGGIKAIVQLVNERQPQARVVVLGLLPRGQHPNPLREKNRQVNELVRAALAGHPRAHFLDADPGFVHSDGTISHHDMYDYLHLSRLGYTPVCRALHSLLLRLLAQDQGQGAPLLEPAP
HTRA1 inhibitor = blocks human HTRA1 serine peptidase | AID 504803 | recombinant HTRA1, FP-rhodamine activity-based probe, fluorescence polarization | actives 0.5% (n = 340,000) | Q92743 | inhibition, % at 5.96 µM; in the data active means inhibition above about 36%;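 further: 0% = enzyme with DMSO and 100% = wells lacking enzyme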
PAFAH1B2 FP inh = inhibitors of human PAFAH1B2; inhibition, % at 3.39 µM; P68402; actives 1.2% (n = 340,000); recombinant PAFAH1B2, FP-rhodamine activity probe, fluorescence polarization;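 active means inhibition above the mean of all tested compounds plus 3 SD, cut at about 24% in these data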;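 further: 0% = enzyme with DMSO and 100% = wells lacking PAFAH1B2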
DAGLB inhibitor = blocks human DAGLB lipase activity; HEK293T DAGLB membrane lysate, EnzChek fluorogenic substrate; inhibition, % at 5.17 µM; actives 0.059% (n = 340,000); in the data active means inhibition above about 34%;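 further: 0% = enzyme with vehicle and 100% = wells lacking enzyme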
pPAFAH inh = inhibitors of human plasma PAF acetylhydrolase (pPAFAH); Q13093; recombinant pPAFAH, FP-rhodamine probe fluorescence polarization; inhibition, % at 3.39 µM; actives 1.5% (n = 330,000); AID 463082;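 active means inhibition above the mean inhibition across the screen plus 3 SD, cut at about 25% in these data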;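 further: inhibitors block binding of the rhodamine activity-based probe so polarization drops; 0% = enzyme with DMSO and 100% = wells lacking pPAFAH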
Target sequence (Q13093 whole entry, looked up): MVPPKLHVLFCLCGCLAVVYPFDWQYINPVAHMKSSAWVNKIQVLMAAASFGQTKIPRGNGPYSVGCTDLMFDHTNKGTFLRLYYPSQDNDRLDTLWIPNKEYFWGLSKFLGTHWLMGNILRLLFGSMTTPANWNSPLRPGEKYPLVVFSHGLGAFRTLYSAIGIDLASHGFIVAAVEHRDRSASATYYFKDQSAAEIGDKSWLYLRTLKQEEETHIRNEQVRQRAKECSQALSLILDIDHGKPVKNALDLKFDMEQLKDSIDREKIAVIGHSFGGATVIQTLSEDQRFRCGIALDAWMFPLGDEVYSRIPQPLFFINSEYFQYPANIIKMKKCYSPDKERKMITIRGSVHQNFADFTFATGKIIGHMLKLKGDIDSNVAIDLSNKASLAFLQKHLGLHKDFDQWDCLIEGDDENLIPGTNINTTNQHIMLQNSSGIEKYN
PAFAH2 FP inh = PAFAH2 (human) inhibition. actives 0.99% (n = 340,000). recombinant PAFAH2, FP-rhodamine activity probe, fluorescence polarization. inhibition, % at 3.39 µM;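 active means inhibition above the mean over all tested compounds plus 3 SD, cut at about 30% in these data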;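 further: inhibitors block probe labeling of enzyme so polarization drops; 0% = enzyme with DMSO and 100% = wells lacking PAFAH2 protein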
HTRA1 inh conf = confirmation of human HTRA1 inhibitors; AID 540248; shares compounds with HTRA1 inhibitor; recombinant HTRA1, FP-rhodamine activity-based probe, fluorescence polarization; inhibition, % at 5.96 µM; actives 66% (n = 1,600);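 active means mean inhibition over three repeats above a set limit taken from the earlier primary screen, cut at about 37% in these data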;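 further: 0% = HTRA1 with DMSO and 100% = wells lacking HTRA1; inhibitors block probe binding so polarization drops and inhibition rises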
* hit, by the source's call; · = no result given. Most compounds without a hit are left out; they make up all but 2.8% or so of the library.

SMILES	PAFAH1B3 FP inh	HTRA1 inhibitor	PAFAH1B2 FP inh	DAGLB inhibitor	pPAFAH inh	PAFAH2 FP inh	HTRA1 inh conf
O=C(NNc1ccc(C(F)(F)F)cc1[N+](=O)[O-])c1ccc(NS(=O)(=O)c2ccc(F)cc2)cc1	11.5	37.8*	15.2	19.8	22.2	3.3	36.1
O=C(CCCCCn1nnc2ccccc2c1=O)Nc1ccccc1F	9.7	3.6	1.2	2.3	0.2	-1.5	·
O=C(COC(=O)c1ccccc1O)NCCC1=CCCCC1	2.8	0.1	-0.3	-9.1	6.2	1.2	·
Cc1ccc(Nc2c(-c3ccccn3)nc3ccc(C)cn23)cc1	5.4	55.3*	7.9	2.9	28.1*	-3.3	57.5*
O=C1CCCC(O)=C1N=Nc1ccc(C(=O)O)cc1	50.5*	39.7*	38.5*	-1.2	31.2*	51.6*	12.2
COC(=O)CCC(=O)OC1(C)C(=O)C2=CN(CC3CC3)C(c3ccc(OC)cc3)=CC2=C(Br)C1=O (stereo not given)	12.0	50.4*	-4.2	3.0	15.8	-0.4	45.8*
CC1CCCC(NC(=O)COC(=O)COc2cccc(F)c2)C1C (stereo not given)	14.1	-3.5	7.0	-3.7	17.2	-2.5	·
COC(=O)CCC(=O)OC1(C)C(=O)C2=CN(c3ccccc3)C(c3ccc(OC)cc3)=CC2=C(Br)C1=O (stereo not given)	1.0	46.8*	-4.2	9.1	20.5	7.8	48.1*
O=C(CCc1ccccc1)NC(c1cccs1)c1cc(Cl)c2cccnc2c1O (stereo not given)	13.9	48.8*	8.3	3.6	·	1.6	54.0*
COC(=O)[C@@H](NC(=O)c1cc(COc2cncc(Cl)c2)on1)c1ccccc1	2.0	-6.7	3.7	1.0	0.1	-4.5	·
Cc1cc(/C=N/n2c(COc3ccccc3)nc3ccccc3c2=O)c(O)c([N+](=O)[O-])c1	16.3	40.6*	7.8	18.1	30.6*	-7.3	54.4*
COc1cc(O)c2c(=O)c3c(O)ccc(O)c3oc2c1	3.7	54.7*	-4.6	6.9	17.2	5.8	0.3
CCS(=O)(=O)c1ccc(OC)c(N=Nc2ccc(O)c3ncccc23)c1	1.7	45.0*	7.2	2.6	17.1	-3.7	31.5
CC(C)C(=O)NC(c1ccccc1)c1cc([N+](=O)[O-])c2cccnc2c1O (stereo not given)	-3.8	39.1*	-0.2	24.8	34.2*	8.9	46.2*
O=C(O)COc1ccc(-c2nc(-c3ccccc3)c(-c3ccccc3)[nH]2)cc1	9.8	-2.7	7.9	6.2	13.1	8.0	·
Cc1cc(OCC(=O)OC(C)C(=O)Nc2ccc(N3CCOCC3)cc2)ccc1Cl (stereo not given)	7.2	-2.8	0.2	1.7	16.3	1.1	·
CC1CCCCC1NC(=O)CCNS(=O)(=O)c1cc(Br)cnc1N (stereo not given)	4.1	8.3	1.7	3.0	-2.6	4.3	·
CCOC(=O)C1=C(COC(=O)c2ccc(OC(C)C)cc2)NC(=O)NC1C (stereo not given)	-6.4	-6.6	-0.5	4.4	4.6	4.8	·
CC[C@@]12C(=O)N(c3cccc(F)c3)C(=O)N1[C@H](c1ccc(Cl)cc1)[C@@H]1C(=O)N(C3CCCCC3)C(=O)[C@@H]12	-2.2	-72.0	8.0	0.9	-1.4	1.6	·
CCc1ccc(S(=O)(=O)NCc2csc(-c3ccccc3)n2)s1	1.4	-16.7	11.5	-6.3	8.0	1.9	·
O=C(CCS(=O)(=O)c1ccc(Cl)cc1)Nc1nnc(-c2ccco2)o1	10.4	-1.2	17.5	-1.7	2.6	5.6	·
COc1ccc(Cl)cc1N=Cc1c(O)cc(C)oc1=O	12.4	-0.2	-0.5	1.6	0.5	1.9	·
Oc1ccc(C23CC4CC(CC(C4)C2)C3)cc1O	4.0	58.8*	61.1*	1.0	24.0	7.7	81.1*
COc1cccc(CN2CCNC(=O)C2CC(=O)NCCc2nc(C)c(C)s2)c1OC (stereo not given)	7.4	-6.9	-2.3	0.2	3.1	-3.1	·
COC(=O)CCC(=O)OC1(C)C(=O)C2=CN(Cc3ccccc3)C(c3ccc(OC)cc3)=CC2=C(Br)C1=O (stereo not given)	4.0	60.0*	-1.2	6.8	14.0	6.8	62.6*
SMILES	PAFAH1B3 FP inh	HTRA1 inhibitor	PAFAH1B2 FP inh	DAGLB inhibitor	pPAFAH inh	PAFAH2 FP inh	HTRA1 inh conf
CSCCC(NC(=O)c1ccccc1Br)C(=O)N1CCCCCCC1 (stereo not given)	1.0	-2.6	3.4	0.9	5.9	-2.1	·
COC(=O)c1ccccc1S(=O)(=O)NNC(=O)c1ccccc1-n1cccc1	-0.7	6.0	-2.9	-0.1	-0.7	2.0	·
O=C1C=C(Nc2cccc3cccnc23)c2ccccc2C1=O	15.2	41.6*	3.9	5.1	33.6*	29.6	39.4*
Cc1ccc(NC2CCCN(C(=O)c3ccoc3)C2)cc1C (stereo not given)	6.0	-5.5	-1.1	-0.3	1.4	-5.0	·
O=C(Nc1ccc(NS(=O)(=O)c2ccccc2)cc1)c1ccc(Cl)cc1	-11.5	-22.7	-12.4	-3.6	9.8	-19.6	·
CC(=O)Nc1ccc(S(=O)(=O)N(CCCN2CCOCC2)Cc2cccs2)cc1	-1.2	-5.9	2.4	-1.2	7.3	0.6	·
Cc1ccccc1NS(=O)(=O)c1cc(C(=O)NCCC2=CCCCC2)ccc1Cl	4.8	-24.1	21.1	-4.0	17.4	3.4	·
COc1ccc(NC(=O)Cc2nnc(SCC(=O)NC3=NCCS3)n2C)cc1	3.9	-4.8	2.0	-0.4	3.2	-5.6	·
COc1ccc(-c2cnnc(N/N=C/c3ccc(O)c(O)c3)n2)cc1	15.7	60.5*	7.8	5.0	15.8	-1.7	78.2*
Cc1ncc(CO)c(CNc2ccc(Oc3ccccc3)cc2)c1O	1.7	6.7	2.2	-2.4	·	-8.5	·
CN(c1ccc(O)cc1)c1nc(-c2cccs2)cs1	8.0	22.9	-2.7	-43.2	8.1	4.0	·
CCc1ccccc1NC(=O)CNC(=O)CCC(=O)c1cc(C)sc1C	·	-6.5	·	-0.9	·	·	·
O=C(CCN1C(=O)c2ccccc2S1(=O)=O)Nc1cccc(F)c1	1.5	-1.5	1.6	0.1	1.3	-6.5	·
O=C(O)c1ccc(/C=N/NC(=O)c2cc3ccccc3cc2O)cc1	20.3	42.4*	7.8	0.6	23.4	5.2	15.6
Oc1c(CNc2ccccc2)cc(COCc2ccccc2)c2cccnc12	-3.2	49.1*	-4.5	-11.3	13.9	-5.4	15.0
c1ccc(N=Nc2ccc3cccccc2-3)cc1	-0.4	52.8*	1.1	21.4	11.8	3.5	64.3*
COc1ccc(CC(=O)OCC(=O)Nc2cccc(C(C)=O)c2)cc1OC	9.6	-1.9	2.5	0.6	·	10.9	·
CN1CCc2cccc3c2[C@@H]1Cc1ccc(O)c(O)c1-3	17.4	49.1*	1.1	2.1	23.2	7.7	53.3*
COc1ccc2cc(CO)n(C)c2c1	0.6	41.8*	0.7	-1.5	2.5	7.5	22.6
O=C(CSCc1ccc(F)cc1)NCc1ccc2c(c1)OCO2	-2.5	0.3	1.9	-3.6	12.2	2.3	·
Cc1cccc(N=Nc2ccc(O)c3ncccc23)c1	8.1	58.5*	10.7	17.2	50.9*	10.8	63.5*
CCN(CC)S(=O)(=O)c1cc(OC)ccc1N=Nc1ccc(O)c2ncccc12	10.2	62.6*	6.0	19.7	·	7.7	68.7*

Source: PubChem (The Scripps Research Institute Molecular Screening Center)
